High-throughput results as filed in PubChem.
MCF10A rerep = A quantitative high throughput screen for small molecules that induce DNA re-replication in MCF 10a normal breast cells; MCF 10A DNA re-replication, Hoechst nuclear intensity, 48 h; Potency, µM (titrated, usually from 46.1 µM), for the others: at the top dose activity, positive = re-replication, usual class: activators; 350,000 compounds, 2.9% hits; further: % of control where 0% means no effect; nearly all actives have a fitted effect of over 50% in size
SW480 rerep = A quantitative high throughput screen for small molecules that induce DNA re-replication in SW480 colon adenocarcinoma cells | SW480 DNA re-replication, Hoechst DNA content imaging, 48 h | Potency, µM (series often up to 46.1 µM), for inactives: at the highest dose re-replication activation, usual class: activators | 340,000 compounds, 1.8% hits | AID 624297, 2012; further: % of control where 0% means no effect; nearly all actives have a fitted effect of over 55% in size
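Compounds, transferred as 23 nL by pin tool, were incubated with cells for 48 hr; DNA content per nucleus was then quantified by Hoechst staining and fluorescence plate imaging.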
HT1080 IDH1KD tx = qHTS for induction of synthetic lethality in tumor cells producing 2HG: qHTS for the HT-1080-IDH1KD cell line; HT-1080 IDH1 knockdown viability, ATP luminescence, 48 h; Potency, µM (series often up to 46.1 µM), without a hit: at the top dose activity, negative = toxicity, most hits filed as cytotoxic; 360,000 compounds, 2% hits; AID 686971, 2013;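 further: 0% = DMSO wells and -100% = cell-free medium wells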
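Luminescent ATP read-out (CellTiter-Glo, 10 min at room temperature) after 48 h compound exposure at 37 °C gave viability of IDH1-knockdown HT-1080 cells. Activity was normalised to DMSO and cell-free wells, then fitted as concentration-response curves.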
KB-V1 MDR tox = qHTS assay for MDR1-selective chemotherapeutics: Primary screen using the drug-selected MDR subline cells KB-V1. KB-V1 MDR cells viability, CellTiter-Glo, 72 h. Potency, µM (top dose mostly 46.1 µM), actives largely listed as cytotoxic. 400,000 compounds, 3.4% hits; further: on the % scale 0 is the no-effect control and ±100 the full control effect; nearly all actives have a fitted effect of over 60% in size
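Compound-treated KB-V1 multidrug-resistant cells, 72 h, 37 degrees C; viability by CellTiter-Glo. Fitted qHTS curves give the values.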
HT1080-NT tox = qHTS for induction of synthetic lethality in tumor cells producing 2HG: qHTS for the HT-1080-NT fibrosarcoma cell line. HT-1080-NT fibrosarcoma viability, CellTiter-Glo ATP luminescence, 48 h. Potency, µM (doses to about 46.1 µM), without a hit: at the highest dose activity, negative = less viability, usual class: cytotoxic. 360,000 compounds, 1.6% hits. AID 686970, 2013;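 further: NT is the 2HG producing partner of a matched IDH1 knockdown line; 0% = DMSO-treated cells and -100% = media-only wells without cells; nearly all actives have a fitted effect of over 55% in size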
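Luminescent CellTiter-Glo readout after 48 hours of compound exposure at 37 degrees C defined viability of HT-1080-NT cells. Activity was normalized to DMSO wells and cell-free media wells; concentration-response curves were fitted and assigned curve classes.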
KB-3-1 tox = qHTS assay for MDR1-selective chemotherapeutics: Primary screen using the parental adenocarcinoma cell KB-3-1. 400,000 compounds, 1.4% hits. Potency, µM (top dose mostly 46.1 µM), hits mostly cytotoxic. KB-3-1 viability, CellTiter-Glo ATP luminescence, 72 h; further: on the % scale 0 is the no-effect control and ±100 the full control effect; nearly all actives have a fitted effect of over 60% in size
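Luminescent ATP read-out (CellTiter-Glo) measures survival of drug-naive KB-3-1 cells after 72 h compound exposure at 37 °C. Titration series was screened from lowest to highest concentration, with DMSO vehicle plates as background controls.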
* = called active by the depositor; i = inactive; ? = inconclusive; · = not tested or not shown. A selection: hits, their analogues and other compounds. The true share with any hit is near 8%. The call rests on the fitted dose curve; in most records, active means well fitted curve in the direction sought with a large enough effect; inconclusive means small, poorly fitted or top-dose-only effect, or another doubt; inactive means no such curve, though single readings can be large; an effect the other way counts as inactive or inconclusive. Potency means the concentration at half of the fitted maximal effect.

SMILES	MCF10A rerep	SW480 rerep	HT1080 IDH1KD tx	KB-V1 MDR tox	HT1080-NT tox	KB-3-1 tox
COc1ccc(CCNC(=O)COC(=O)C2CC2C)cc1OC (stereo not drawn)	-1%	-7%	3%	i	9%	i
COc1ccc(CC(=O)Nc2cccc3c2CCCC3)cc1	12%	3%	0%	i	6%	i
COc1ccccc1N(Cc1ccccc1)S(=O)(=O)c1cccc(C(=O)O)c1	3%	-5%	3%	i	-2%	i
CC1CCCN(CCCOc2ccc(Br)cc2Cl)C1 (stereo not drawn)	?	?	21µM*	?	16µM*	i
CC#CC[N+](C)(C)CCCCCCCCCC	0%	21%	?	i	-27%	5.8µM*
Cc1ccnc(NC(=O)CCNC(=O)c2ccc(Cl)cc2)c1	1%	?	-1%	i	7%	i
Cc1cccc2cc(CN(Cc3ccco3)C(=O)Nc3cccc(C#N)c3)c(Cl)nc12	14%	3%	11µM*	12µM*	?	i
COc1ccc(-c2csc(NC(=O)CSc3nc4ccccc4c(=O)[nH]3)n2)cc1	19%	?	16µM*	i	18µM*	i
Cc1nc(SCC(=O)NCC2CCCO2)c2c3c(sc2n1)CCC3 (stereo not drawn)	-1%	-3%	0%	·	2%	·
CCCCCCCCN1C(=O)[C@H](CC(=O)NCC23CC4CC(CC(C4)C2)C3)C[C@@]2(C(=O)OCC)CCCC=C12	·	·	3%	i	12%	16µM*
CCCCCCCCCC(=O)N[C@H](CN1CCOCC1)[C@H](O)c1ccccc1	-7%	-7%	?	?	16µM*	i
COC(=O)Nc1ccc(S(=O)(=O)N2CCN(C)CC2)cc1	-6%	-3%	15%	i	17%	i
Cc1cc(CCCCCCCCc2cc(C)cc(=O)o2)oc(=O)c1	1%	-8%	-7%	7.3µM*	6%	i
CCN(CC)CCN(C(=O)/C=C/c1cccs1)c1nc2ccc(F)cc2s1	17%	-8%	-10%	i	-21%	i
Cc1ccc(O)c(CN(C)Cc2cc(C)ccc2O)c1	0%	-3%	-5%	21µM*	2%	?
COc1ccccc1N(C)S(=O)(=O)c1ccc(C(=O)Nc2ccc3nc(C)sc3c2)cc1	?	·	-27%	23µM*	-12%	?
O=C(NNC(=O)c1cc(-c2ccc(Cl)c(Cl)c2)nc2ccccc12)Nc1ccccc1	21µM*	?	?	?	?	?
O=C(O)c1ccc2c(=O)n(-c3ccc(F)c(Cl)c3)c(=S)[nH]c2c1	-9%	-21%	9%	i	-2%	i
Cc1ccc(OCCSc2nc3ccccc3n2CC(=O)N2CCOCC2)cc1C	·	·	·	i	·	i
COc1ccc(NC(=O)Nc2ccccc2SC)cc1	-4%	-7%	-18%	i	-21%	i
Cc1cc(N/N=C/c2cccc([N+](=O)[O-])c2)nc(-n2nc(C)cc2C)n1	?	3.7µM*	15%	?	0%	?
